TROY signal inh: inhibitors of TROY-driven NF-kB signaling, primary screen, Q293 LMP1-TROYcd cells, NF-kB luciferase, uHTS. Q293 LMP1-TROYcd NF-kB luciferase reporter, 4 h. inhibition, % at 10 µM. 360,000 tested, 0.98% active;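 active means compounds whose plate-normalised and pattern-corrected inhibition of the luciferase reporter signal at the single screening dose is 50% or more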
TWEAK Fn14 block: inhibitors of TWEAK-Fn14 signaling, primary screen, luciferase reporter cells, uHTS | TWEAK-stimulated Fn14 reporter cells, luciferase luminescence, 8 h | AID 1159606, 2016 | inhibition, % at 10 µM | 360,000 tested, 2% active; in the data active means inhibition above about 50%
HSF1 inhib: HSF1 inhibitors in luciferase reporter cells, primary screen, cell-based, NIH3T3, luminescence; NIH3T3-HGL HSE-luciferase, MG132-induced, luminescence 8 h; stronger effect = lower value; activity change, negative = inhibition, % at 7.5 µM (by protocol); 300,000 tested, 0.77% active;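 active means more than half of replicate wells show activity change below -50%, luminescence cut by over half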;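 further: luciferase reports HSF-1 transcriptional activity via heat shock element; 0% = median of DMSO wells and -100% = zero luminescence signal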
LGR2 inh: inhibitors of bursicon-induced LGR2 CRE-luciferase signal, primary screen, cell-based, HEK293, CRE-luciferase reporter, bursicon stimulation; bursicon-stimulated, 4 h; AID 720647, 2013; 380,000 tested, 0.35% active; inhibition, % at 9.99 µM;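 active means drop in luminescence signal, shown as inhibition above about 50% in the replicate tests, limit read from the data, passing the limit was not always enough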;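 further: agonist challenge used bursicon conditioned medium at about half maximal strength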
HSF1 activator: HSF-1 activators, primary screen, NIH3T3-HGL cells, MG132 stress, luminescence, single point. activation, % at 9 µM. 300,000 tested, 1.7% active. NIH3T3-HGL HSF-1 luciferase reporter, 8 h; 100% = twice DMSO control signal;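 active means mean replicate activation of at least 50% with a set share of replicates each reaching 50%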;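 further: 0% = median of the neutral control wells and 100% = twice that signal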
EBV LMP1 NFkB: EBV LMP1-driven NF-kappaB luciferase reporter inhibitors, primary screen, cell-based, luminescence, single point | LMP1-induced NF-kappaB luciferase reporter cells | inhibition, % at 12.5 µM | 350,000 tested, 0.69% active; in the data active means inhibition above about 41%;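 further: 0% = neutral control wells and 100% = reference inhibitor control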
Numbers without * were called inactive; u = inconclusive; x = not tested or not shown. Compounds with a hit are over-represented: about 3.6% of the library has one in this group of screens.

SMILES	TROY signal inh	TWEAK Fn14 block	HSF1 inhib	LGR2 inh	HSF1 activator	EBV LMP1 NFkB
COc1cccc(C(=O)NC2CCCC2)c1	-7	-11	25	-8	70*	3
O=C(c1cccnc1)N1CCCCN2[C@H](C1)[C@@H](c1ccc(C#Cc3ccccn3)cc1)[C@@H]2CO	x	x	x	-1	x	x
CCCCCn1c(SCc2cccc(C)c2)nc2c1c(=O)[nH]c(=O)n2C	18	8	27	14	60*	8
Cc1ccc(NC(=S)c2nc3ccccc3s2)cc1	55*	78*	-65*	x	-70	-16
O=S(=O)(Nc1cccc2cccnc12)c1ccccc1	29	101*	73	3	94*	-1
Cc1cccc(N2C(=O)CC(NNc3nc4ccccc4s3)C2=O)c1 (stereo unspecified)	-3	7	49	24	109*	1
Cn1cnc(CCNC(=O)C[C@@H]2CC[C@H]3[C@@H](COC[C@H](O)CN3C(=O)Nc3ccc(F)cc3)O2)c1	x	x	x	-1	x	x
Cc1[nH]c2ccccc2c1/C=N/NC(=O)C1CC1(c1ccccc1)c1ccccc1 (stereo unspecified)	24	66*	0	-8	8	-26
CCC(=O)N1C[C@@H](C)[C@H](OC)CN(C)C(=O)c2ccc(NC(=O)c3ccccc3)cc2OC[C@@H]1C	x	x	x	3	x	x
COc1ccc2c3c(n(C)c2c1)[C@@H](CO)N(C(C)=O)CC31CCN(C(=O)Nc2ccccc2F)CC1	x	x	x	-6	x	x
CCOc1cc(CNc2ccc3c(c2)OCCO3)cc(Br)c1OCC(N)=O	64*	88*	-74*	x	-76	4
Cc1nc(NC(=O)C(C)(C)C)sc1-c1nc(N)sc1-n1cc(-c2ccccc2)nn1	-11	14	x	6	x	x
CC1CCCC(C)N1CC(O)COCc1ccccc1 (stereo unspecified)	-19	22	-4	9	-16	7
C[C@@H](O)C#Cc1ccc2c(c1)O[C@@H](CN(C)Cc1ccccn1)[C@@H](C)CN([C@@H](C)CO)S2(=O)=O	x	x	x	12	x	x
O=C(c1cc(-c2cccc(Cl)c2)on1)N1CCOCC1	-63	-5	15	-51	29	-27
O=C(Nc1ccc(F)cc1)N1C[C@@H]2[C@H](c3ccccc31)[C@H](CO)N2C(=O)Cc1cccnc1	x	x	x	4	x	x
C[C@@H]1CN([C@@H](C)CO)C(=O)CCCn2cc(nn2)CO[C@@H]1CN(C)Cc1ccc2cccnc2c1	x	x	x	-9	x	x
CCCOC(=O)CN1C(=O)c2ccccc2C1=O	x	82*	14	x	27	5
COc1ccc(NCc2nnc(SCC(=O)Nc3cccc(C)c3)o2)cc1	-42	-18	-54*	x	-61	-17
COc1ccc(NC(=O)N(C)C[C@@H]2Oc3ccc(NC(=O)CCN4CCOCC4)cc3CC(=O)N([C@@H](C)CO)C[C@H]2C)cc1	x	x	x	-11	x	x
O=C(Nc1ccc2[nH]ccc2c1)c1cccs1	-41	-33	20	-46	58*	1
Cc1ccc(OCC(=O)Nc2ccccc2F)cc1	-43	22	10	-50	56*	-8
CC(C)CC#Cc1ccc2c(c1)O[C@H](CN(C)C(=O)c1cccc(F)c1)[C@H](C)CN([C@H](C)CO)S2(=O)=O	x	x	x	-4	x	x
Cc1ccc(S(=O)(=O)N(C)C[C@@H]2Oc3ccc(NC(=O)Cn4cnnn4)cc3C(=O)N([C@H](C)CO)C[C@H]2C)cc1	x	x	x	-10	x	x
O/N=C/c1cc(Br)cc(Br)c1OCc1ccccc1	8	25	4	x	9	7
CC1SC(c2cccc(Cl)c2)NC1=O (stereo unspecified)	-18	-8	-2	x	10	3
O=C(N/N=C/c1cccs1)c1n[nH]c2c1CCC2	19	57*	-1	u	16	39
CS(=O)(=O)N1CC2(C1)[C@H](c1ccccc1)[C@@H](CO)N2Cc1ccc(F)cc1	x	x	x	9	x	x
